The source of these data is PubChem BioAssay.

Records with an inconclusive call do not appear. Active and inactive are the calls of the source.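 Rule for the calls, unless noted: active = viability at or below 30% in both replicate assays; inconclusive = viability at or below 30% in just one of the two assays; inactive = the rest.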

A short description of assay [1]: reducers of endogenous Her2 protein level, primary screen, SKBR3 breast tumor cells, AlphaScreen, ATP viability (AID 461;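 active = Her2 level under about 52% in both replicate screens, with viability over 70% of control, limit read from the data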;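 for Her2 level: lower value means less Her2 protein in the cells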;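 for viability: percent of carrier control wells set as 100% viability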). Particulars: 18-24 h, measured here: SKBR3 viability, ATP luminescence, at 10 µM.
Assay [2] addresses Receptor tyrosine-protein kinase erbB-2 (Homo sapiens) (UniProt P04626). Described as above. Particulars: 18-24 h, at 10 µM, stronger effect = lower value.
Assay [3] can be described thus: SK-BR-3 cell growth inhibitors, pilot screen, 24 h, human (AID 572;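 active = viability at or below 10% of carrier control in both of two separate runs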;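 note: compound exposure lasted between 18 and 24 h rather than exactly 24 h; 100% = carrier-treated control wells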). Particulars: SK-BR-3 viability, CellTiter-Glo luminescence, at 10 µM, stronger effect = lower value.
Assay [4] is described as follows: HUVEC growth inhibition – cell-based, human, primary screen (AID 575).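 Note: 100% = median of untreated cell wells with 0.1% DMSO on each plate.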 Particulars: HUVEC proliferation, CellTiter-Glo luminescence, 72 h; at 10 µM; stronger effect = lower value.
Assay [5] can be described thus: growth inhibitors of H69AR lung tumor, primary screen, human, duplicate replicates (AID 580;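 active = viability at or under a set limit in both replicates, limit being median viability minus 3 SD, cut at about 48% in these data, passing the limit was not always enough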;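 note: 100% = mean luminescence of untreated wells and 0% = no signal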). Particulars: H69AR lung tumor cells viability, ATP luminescence, 72 h; at 10 µM; stronger effect = lower value.
Assay [6] in a line: reversal of MRP1-mediated doxorubicin resistance, pilot screen, H69AR cells, doxorubicin co-treatment (AID 601;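 active = viability loss from added drug above about 55%, and viability with drug at most 40%, in both replicates, limit read from the data, passing the limit was not always enough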). Particulars: CellTiter-Glo, 72 h, at 10 µM; for differential viability (reversal): stronger effect = higher value.
Assay [7] in a line: 384-well plate pilot, post-Golgi transport modulator project, inhibition of yeast transport mutant growth (AID 636; in the data active = inhibition above about 31%). Particulars: absorbance 615 nm, about 18 h, stronger effect = higher value.
Assay [8] in a line: growth suppression of yeast trafficking mutant, preliminary HTS, modulators of trafficking downstream of Golgi apparatus project, 1536-format plate, OD 615 nm (AID 637; in the data active = inhibition above about 30%). Particulars: yeast transport mutant growth, absorbance 615 nm, 18 h; stronger effect = higher value.
Assay [9] is described as follows: OD615 S. cerevisiae growth inhibition, permissive medium, pilot counter-assay, permissive growth control for S. cerevisiae lifespan shortening project (AID 705;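 active = growth inhibition above 25% in both replicates, a cutoff set 3 SD above the mean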). Particulars: OD615, 24 h, at 10 µM, stronger effect = higher value.
Assay [10] in a line: Restrictive medium S. cerevisiae growth inhibition, OD615, pilot screen of yeast lifespan reduction project, restrictive growth control (AID 706;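 active = growth inhibition above a set limit, 3 SD over mean compound inhibition, in both replicates, cut at about 43% in these data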;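 note: modified DeaD lifespan yeast strain shifted to restrictive glucose medium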). Particulars: OD615, 48 h, at 10 µM, stronger effect = higher value.
The nature of assay [11]: viability gain of MRP-1-high H69AR cells under doxorubicin, pilot screen, MRP-1 activator project, CellTiter-Glo, duplicate (AID 807;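 active = viability increase at or above a cutoff of the median across tested compounds plus 3 SD, cut at about 8.5% in these data, passing the limit was not always enough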;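 note: compound pretreatment 18-22 h then 72 h combined with doxorubicin; 0% = doxorubicin alone and 100% = vehicle without doxorubicin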). Particulars: H69AR viability with doxorubicin, CellTiter-Glo luminescence; at 10 µM; stronger effect = higher value.
The nature of assay [12]: growth suppression of beta-catenin knockout HCT116, pilot screen, human colon tumor cells (AID 823;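 active = cell viability at or below a set limit in both duplicate runs, the limit being the all-compound median minus 4 SD, cut at about 23% in these data, passing the limit was not always enough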;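 note: 0% = wells killed by 20 µM Hyamine and 100% = untreated DMSO cell wells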). Particulars: CellTiter-Glo, 60 h, at 10 µM, stronger effect = lower value.
Assay [13] can be described thus: growth suppression of PTEN-deleted HCT116, pilot screen, cell-based, HCT116 clonal line, CellTiter-Glo (AID 824;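 active = viability at or below 27.92% in each of two runs, the all-compound median minus 4 SD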;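 note: 0% = 20 µM Hyamine control and 100% = vehicle cell control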). Particulars: 60 h, at 10 µM, stronger effect = lower value.
Assay [14] in a line: inhibitors of the yeast RAM network, pilot screen, dse1pr::URA3 reporter, 5-FOA selection (AID 869;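 active = inhibition over a set limit, the all-compound mean plus 3 SD, in both replicate runs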;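 note: 0% = DMSO wells with no growth and 100% = 10 µM 1-NA-PP1 with full growth; RAM network block rescues cells from 5-FOA so hits raise OD615 growth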). Particulars: S. cerevisiae dse1pr::URA3 5-FOA growth, OD615, 2 d; at 10 µM; stronger effect = higher value; strain carries analog-sensitive mutant Cbk1 kinase.
The mark [15] stands for this setting: H69AR cells + 2 uM doxorubicin, measured here: viability with 2 uM doxorubicin, stronger effect = lower value.
Setting [16] is: H69AR cells, compound alone cytotoxicity.

Receptor tyrosine-protein kinase erbB-2 (Homo sapiens), sequence (P04626 whole entry, looked up): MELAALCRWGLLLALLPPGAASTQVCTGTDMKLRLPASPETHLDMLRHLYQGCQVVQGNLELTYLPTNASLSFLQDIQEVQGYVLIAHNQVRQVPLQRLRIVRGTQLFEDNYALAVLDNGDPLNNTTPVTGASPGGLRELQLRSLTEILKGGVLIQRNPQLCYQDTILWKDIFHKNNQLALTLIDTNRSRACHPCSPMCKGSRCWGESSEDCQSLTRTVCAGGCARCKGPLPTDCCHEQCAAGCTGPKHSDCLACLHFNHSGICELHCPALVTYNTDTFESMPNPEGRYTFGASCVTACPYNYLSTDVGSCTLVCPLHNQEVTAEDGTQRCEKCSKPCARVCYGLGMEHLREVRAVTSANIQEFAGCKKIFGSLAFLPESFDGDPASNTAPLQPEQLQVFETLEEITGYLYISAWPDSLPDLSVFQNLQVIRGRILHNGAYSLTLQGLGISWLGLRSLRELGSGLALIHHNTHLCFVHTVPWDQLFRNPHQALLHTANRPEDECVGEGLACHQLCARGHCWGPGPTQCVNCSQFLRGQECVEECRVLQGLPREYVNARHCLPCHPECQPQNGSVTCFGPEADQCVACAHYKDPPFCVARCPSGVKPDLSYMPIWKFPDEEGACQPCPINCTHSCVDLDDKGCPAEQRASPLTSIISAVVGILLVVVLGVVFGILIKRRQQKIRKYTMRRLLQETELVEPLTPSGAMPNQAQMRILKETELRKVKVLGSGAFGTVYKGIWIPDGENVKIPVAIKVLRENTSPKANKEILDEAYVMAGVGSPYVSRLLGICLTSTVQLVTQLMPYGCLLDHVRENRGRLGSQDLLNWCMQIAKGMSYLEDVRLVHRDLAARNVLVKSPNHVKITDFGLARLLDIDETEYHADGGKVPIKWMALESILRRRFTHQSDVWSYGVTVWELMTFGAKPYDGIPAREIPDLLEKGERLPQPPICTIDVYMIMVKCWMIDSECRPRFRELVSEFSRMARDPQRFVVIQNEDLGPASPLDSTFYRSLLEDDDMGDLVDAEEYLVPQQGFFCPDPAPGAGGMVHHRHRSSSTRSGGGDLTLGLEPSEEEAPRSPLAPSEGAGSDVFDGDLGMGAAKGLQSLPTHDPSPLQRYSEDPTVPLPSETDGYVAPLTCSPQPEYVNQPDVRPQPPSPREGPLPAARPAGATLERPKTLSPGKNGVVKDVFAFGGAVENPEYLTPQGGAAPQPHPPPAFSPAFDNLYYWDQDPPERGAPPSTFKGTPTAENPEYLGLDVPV

As for `CSc1ccccc1C(=O)NC1CC2CCC1C2` (stereo not drawn), the viability in [1] is 102%; in assay [3] it was 102% (inactive); in [4] it was 92.9% (inactive); in [5], 94.8% (inactive); in [6] (setting [15]), 87.2%; in assay [6] (setting [16]), 94.8%. Further, in assay [2], the Her2 level is 89.5% (inactive). Besides, the differential viability (reversal) in assay [6] (H69AR cells + 2 uM doxorubicin) was 7.59% (inactive). Also, the inhibition in [7] is -5.33% (inactive); in [8], 5.65% (inactive).
`CCOC(=O)C1=C(C)NC(=O)C(C#N)C1c1ccco1` (stereo not drawn): the viability was 104% in [1]; 104% (inactive) in assay [3]; 92.6% (inactive) in [4]; 90% (inactive) in assay [5]; 90.6% in assay [6] (setting [15]); 90% in assay [6] (setting [16]). In addition, the Her2 level in assay [2] is 85% (inactive). Also, the differential viability (reversal) in [6] (H69AR cells + 2 uM doxorubicin) is -0.555% (inactive). The values for the inhibition in assay [7] and in [8] were -4.8% (inactive) and -1.31% (inactive), respectively.
`CCOc1ccccc1Nc1nnc(SCC(=O)N2CCCC2)s1`: the viability in assay [1] was 104%; in [3], 104% (inactive); in [4], 103% (inactive); in assay [5], 101% (inactive); in [6] (setting [15]) it was 92.8%; in [6] (setting [16]), 101%. Besides, the Her2 level in assay [2] is 91.5% (inactive). For the same compound, the differential viability (reversal) in [6] (H69AR cells + 2 uM doxorubicin) was 7.78% (inactive). In addition, the figures for the inhibition in assay [7] and in assay [8] were -3.12% (inactive) and -0.95% (inactive), respectively.
Take `O=C(COc1ccc2c(c1)OCO2)NC12CC3CC(CC(C3)C1)C2`: the viability was 89.5% in assay [1]; 89.5% (inactive) in assay [3]; 75.2% (inactive) in assay [4]; 80.8% (inactive) in assay [5]; 86% in assay [6] (setting [15]); 80.8% in assay [6] (setting [16]). Besides, the Her2 level in assay [2] is 93% (inactive). In addition, in assay [6] (H69AR cells + 2 uM doxorubicin), the differential viability (reversal) is -5.25% (inactive). Also, the values for the inhibition in assay [7] and in assay [8] were -5.07% (inactive) and -6.07% (inactive), respectively.
On to `CCOc1ccc(OCC)c2sc(C)nc12`, for which the viability in [1] is 107%; in assay [3], 107% (inactive); in assay [4], 102% (inactive); in [5], 99.5% (inactive); in assay [6] (setting [15]), 87.1%; in assay [6] (setting [16]), 99.5%. Also, the Her2 level in assay [2] is 94% (inactive). Moreover, in [6] (H69AR cells + 2 uM doxorubicin), the differential viability (reversal) was 12.4% (inactive). Besides, the inhibition is 0.79% (inactive) in assay [7] and 1.48% (inactive) in assay [8].
Turning to `COc1ccc(NC(=O)C23CCC(C)(C(=O)C2)C3(C)C)cc1` (stereo not drawn), the viability in [1] is 92.5%; in assay [3] it was 92.5% (inactive); in assay [4] it was 105% (inactive); in assay [5], 102% (inactive); in [6] (setting [15]), 99.3%; in [6] (setting [16]), 102%. The Her2 level in assay [2] is 102% (inactive). Moreover, the differential viability (reversal) in assay [6] (H69AR cells + 2 uM doxorubicin) is 2.21% (inactive). The inhibition is -1.07% (inactive) in [7] and 0.48% (inactive) in assay [8].
Turning to `COc1ccc(N2C(=O)CC(N3CCCC4CCCCC43)C2=O)cc1` (stereo not drawn), the viability in assay [1] was 102%; in assay [3] it was 102% (inactive); in [4], 109% (inactive); in [5], 90.8% (inactive); in assay [6] (setting [15]), 81.5%; in assay [6] (setting [16]) it was 90.8%. In addition, the viability in assay [12] is 98.3% (inactive); in assay [13], 101% (inactive). In addition, the Her2 level in assay [2] was 125% (inactive). Besides, the differential viability (reversal) in [6] (H69AR cells + 2 uM doxorubicin) is 9.28% (inactive). Further, the inhibition in [7] was -4.03% (inactive); in [8], -6.83% (inactive); in [14], 0.71% (inactive). Moreover, the growth inhibition in assay [9] is -3.32% (inactive); in [10] it was 3.25% (inactive). Moreover, in [11], the viability increase is -0.71% (inactive).
For the compound `Cn1cccc1Cc1nnc(SCC(=O)N2CCOCC2)n1-c1ccc(F)cc1`, the viability in assay [1] was 88.5%; in assay [3] it was 88.5% (inactive); in assay [4] it was 106% (inactive); in assay [5], 99.7% (inactive); in assay [6] (setting [15]) it was 88.3%; in assay [6] (setting [16]), 99.7%. Also, the viability in [12] was 102% (inactive); in assay [13] it was 94.3% (inactive). In addition, the Her2 level in [2] was 104% (inactive). For the same compound, in assay [6] (H69AR cells + 2 uM doxorubicin), the differential viability (reversal) is 11.4% (inactive). Further, the figures for the inhibition in assay [7], in assay [8] and in [14] were -6.93% (inactive), 0.33% (inactive) and -0.47% (inactive), respectively. Also, the growth inhibition in assay [9] was 5.02% (inactive); in [10], 19.7% (inactive). Also, the viability increase in [11] was -1.33% (inactive).
With `COc1cc(Cn2c(-c3nonc3N)nc3ccccc32)ccc1C`, the viability in assay [1] is 104%; in [3], 104% (inactive); in [4], 38.9% (inactive); in assay [5], 17.8% (active); in [6] (setting [15]), 47.1%; in assay [6] (setting [16]), 17.8%. In assay [2], the Her2 level was 71.5% (inactive). The differential viability (reversal) in [6] (H69AR cells + 2 uM doxorubicin) is -29.2% (inactive). Besides, the inhibition in assay [7] is -3.92% (inactive); in assay [8] it was 1.59% (inactive).
`Cc1ccccc1-c1nc(CS(=O)(=O)CC(=O)NCc2ccccc2)c(C)o1`: the viability in [1] is 93.5%; in assay [3], 93.5% (inactive); in [4] it was 87.8% (inactive); in assay [5], 96.5% (inactive); in assay [6] (setting [15]) it was 90.4%; in assay [6] (setting [16]), 96.5%. The Her2 level in assay [2] was 100% (inactive). In [6] (H69AR cells + 2 uM doxorubicin), the differential viability (reversal) was 6.09% (inactive). For the same compound, the inhibition in [7] is -7.07% (inactive); in [8], -2.3% (inactive).
Regarding `Cc1cccc(C)c1NC(=O)c1cc(S(=O)(=O)N2CCOCC2)ccc1F`, the viability in assay [1] was 88.5%; in assay [3] it was 88.5% (inactive); in assay [4], 102% (inactive); in assay [5], 89.9% (inactive); in [6] (setting [15]), 89.2%; in [6] (setting [16]) it was 89.9%. Moreover, the Her2 level in assay [2] is 78.5% (inactive). In assay [6] (H69AR cells + 2 uM doxorubicin), the differential viability (reversal) was 0.745% (inactive). The figures for the inhibition in assay [7] and in [8] were -5.53% (inactive) and -9.17% (inactive), respectively.
As for `CC(C)COC(=O)C1C2C=CC3(CN(C(C)c4ccc(Br)cc4)C(=O)C13)O2` (stereo not drawn), the viability in assay [1] was 114%; in assay [3], 114% (inactive); in assay [4] it was 101% (inactive); in assay [5] it was 94.9% (inactive); in assay [6] (setting [15]), 83.6%; in assay [6] (setting [16]) it was 94.9%. The viability in assay [12] was 98.3% (inactive); in assay [13], 95.8% (inactive). For the same compound, the Her2 level in assay [2] is 100% (inactive). In addition, in assay [6] (H69AR cells + 2 uM doxorubicin), the differential viability (reversal) is 11.3% (inactive). Moreover, the figures for the inhibition in [7], in assay [8] and in assay [14] were -6.53% (inactive), -5.74% (inactive) and 0.915% (inactive), respectively. The results for the growth inhibition in assay [9] and in [10] were -9.09% (inactive) and 5.3% (inactive), respectively. The viability increase in [11] is -2.82% (inactive).
For `COc1ccccc1C(=O)Nc1ccc(N2CCN(Cc3ccccc3)CC2)cc1`, the viability was 81.5% in assay [1]; 81.5% (inactive) in assay [3]; 66.8% (inactive) in [4]; 89.6% (inactive) in assay [5]; 87.5% in assay [6] (setting [15]); 89.6% in assay [6] (setting [16]). In addition, the Her2 level in [2] is 75.5% (inactive). In [6] (H69AR cells + 2 uM doxorubicin), the differential viability (reversal) was 2.1% (inactive). In addition, the inhibition in assay [7] is -5.2% (inactive); in assay [8], 1.97% (inactive).
